# In all, about 69,000 compounds went through this assay and about 8,600 (12%) showed an effect of 50% or more. Many of the other results were omitted from the sample, so strong results are more common in it than they were.
# Tested on: Plasmodium berghei
# Experiment: Screen against P. berghei liver stage (PbLuc), transformed with Luciferase, at 10uM
# Assay type: functional, HepG2
# Settings: tested at 10 uM
row,SMILES,INHIBITION
1,NC(=O)Nc1cccc(C(=O)N(Cc2ccncc2)C2CC2)c1,71.1%
2,O=C(c1ccncc1)N1C[C@H]2CC[C@@H](C1)N(C(=O)C1CCCC1)C2,-3.48%
3,NC(=O)C1CN(C(=O)Nc2ccccc2Oc2ccccc2Cl)CCO1 (stereo unspecified),-67.7%
4,COc1ccc(C)cc1NC(=O)Nc1cnc(N2CCCC2)nc1,45.5%
5,Fc1ccccc1OCCN1CCCCC1Cn1cncn1 (stereo unspecified),-29.1%
6,CC(=O)NCc1cc2n(n1)CCN(Cc1cccc(Cl)c1F)C2,10.7%
7,Cc1ccc(CN2CCS(=O)(=O)C(C)(C)C2)cc1C,70.1%
8,CCNC(=O)N1CCC(c2ccccc2)C1 (stereo unspecified),-31%
9,CN(C)CC1CN(Cc2coc(-c3ccc(Cl)cc3)n2)CCO1 (stereo unspecified),72.9%
10,Cc1ccc(C(=O)N2CCn3c(COCC4CC4)cnc3C2C)s1 (stereo unspecified),-3.24%
11,CCn1nc2c(cc1=O)CN(CC(=O)Nc1nccs1)CC2,18.2%
12,CNS(=O)(=O)CCNC(=O)[C@@]12CNC[C@@H]1CN(C1CCCC1)C2,28.7%
13,O=C(Nc1cc2c(cc1Br)OCCO2)NC1CCS(=O)(=O)C1 (stereo unspecified),11.8%
14,Cc1cnc(CC2COCCN(C(=O)CN3CCOCC3)C2)cn1 (stereo unspecified),16.5%
15,CCN1CC(COC(=O)c2ccc(N(C)C)cc2F)CC1=O (stereo unspecified),-56.7%
16,CC(=O)N1[C@@H](C(=O)NCC2CC2)C[C@@H]2CN(Cc3nccs3)C[C@@H]21,39.5%
17,N#CC1(NC(=O)c2c(F)ccc(OC(F)F)c2F)CCOCC1,-11.7%
18,CNC(=O)c1ccc2c(OC)n(C)nc2c1,20.7%
19,CCc1cc(=O)n(CC(=O)N2CCC(C)CC2)c(-c2ccccc2)n1,57.3%

row,SMILES,INHIBITION
1,COC[C@H]1CC[C@H]2[C@H](CCN2S(=O)(=O)c2ccccc2)O1,4.68%
2,CCCn1ncc(-c2ccnc(N[C@@H]3C[C@H]4CC[C@@H]3C4)n2)c1C,49.9%
3,c1cc2c(cc1CN1CCC(Cc3noc(C4CC4)n3)CC1)OCCO2,-5.26%
4,COCCC1COC2(CCN(C(=O)c3ccco3)CC2)C1 (stereo unspecified),29.6%
5,Cc1nc(N2CCCC2)nc2c1CN(C(=O)N(C)C)CC2,37.1%
6,COc1c(C2CCCN2C(=O)c2c[nH]c3ncccc23)c(C)nn1C (stereo unspecified),44.3%
7,O=C1COC2(CCN(CC3CC3)CC2)CN1c1ccsc1,78.8%
8,Cc1ccccc1CN1CC[C@H](c2nnc(-c3cncn3C)o2)C1,5.96%
9,OC[C@@H]1CCCN1c1nccc(-c2c[nH]nc2-c2ccncc2)n1,-15.2%
10,COc1cccc(CNC(=O)c2nc3c(o2)CN(S(C)(=O)=O)C3)c1,52.6%
11,O=C(c1ccc2[nH]cnc2c1)N1CCC(Oc2ccccn2)CC1,35.2%
12,CCc1nnc(CN2CCCC(c3cc(C(N)=O)[nH]n3)C2)o1 (stereo unspecified),4.71%
13,O=S(=O)(C1CC1)N1CCOCC2(CCN(c3ccccn3)C2)C1 (stereo unspecified),-26.1%
14,CN1CCCN(c2nc(C3CCCC3)nc3c2cnn3C)CC1,26.4%
15,N#Cc1cccc(NC(=O)C2CCCN2c2nccs2)c1 (stereo unspecified),17.865%
16,O=C(CCc1nc(-c2cccnc2)no1)NCC1CCN(C2CC2)C1 (stereo unspecified),11%
17,Cc1nc(C)c(CN2CCOC[C@H](Oc3ccccc3)C2)s1,71.4%
18,CN(CCN1CCOCC1)C(=O)CCc1cccc(Cl)c1,-3.16%
19,COc1ccc(OCCN2CCCN(Cc3noc(C)n3)CC2)cc1,4.52%

row,SMILES,INHIBITION
1,O=C(COc1ccccc1F)NCC(O)(c1ccccc1)C1CC1 (stereo unspecified),-22.7%
2,CC(C)c1cc(C(=O)N[C@@H]2CC[C@@H](Oc3ccccc3)[C@@H]2O)on1,-10.955%
3,Cc1ccc(C(=O)N2CCCC2c2nnc3n2CCCCC3)s1 (stereo unspecified),13%
4,Cc1ncccc1-c1cc2cccnc2n1CCCNC(=O)C1CC1,25.8%
5,O=C(Nc1ccc2c(c1)OCO2)N1CCN(CCn2cccn2)CC1,42.8%
6,O=C1c2cccnc2OC(CN2CCOCC2)CN1CC1CC1 (stereo unspecified),24.5%
7,CC(C)(C)NC(=O)c1cccc(CN2CCS(=O)(=O)CC2)c1,47.3%
8,CN1CCNC(=O)C12CCN(Cc1ccco1)CC2,36.9%
9,O=C(Nc1ccccc1N1CCOC1=O)N1CCSCC1,52.2%
10,COCC[C@]1(O)CCN(CC(=O)NCc2ccccc2C)C[C@H]1C,46.3%
11,CN1CCOC(CN(C(=O)CN2CCCC2=O)c2nccs2)C1 (stereo unspecified),48.1%
12,Cc1cc(C)n(CC2CN(CC(=O)NCc3cccs3)CCO2)n1 (stereo unspecified),18.933%
13,CC(C)(C)c1n[nH]c(C2CN(C(=O)c3cnc[nH]3)CCO2)n1 (stereo unspecified),-42.1%
14,CCN(Cc1ccc(C(C)=O)cc1)CC1CCOCC1,14.6%
15,Cc1nnc(N2C[C@@H](OCCCn3cccn3)[C@H]3OCCC[C@H]32)s1,50.1%
16,CC(C)Oc1ccc(CN2CCC(c3n[nH]c4ncccc34)CC2)cc1,70.1%
17,CCC(=O)N1CCC2(CC1)CC(N1CCOCC1)c1cc(C)ccc12 (stereo unspecified),61.8%
18,COc1ccc(CNC(=O)N2CCc3sccc3C2)cc1O,-45%
